Compounds with a hit are over-represented: about 21% of the library has one in this group of screens.
Shiga inhibitor: A qHTS for Small Molecule Inhibitors of Shiga Toxin; Vero cells, Shiga toxin protein synthesis inhibition reporter; inhibition, % at 38.7 µM; 290,000 compounds, 9.2% hits; AID 2315, 2010; in the data active = inhibition mostly above about 28%, no sharp cut-off; inactive = mostly below about 43%; also: 0% is about no effect
NS1 function inh: qHTS Assay for Inhibitors of Influenza NS1 Protein Function | Potency, µM (top dose mostly 46.1 µM), inactives show at the highest dose activity, positive = more growth | 270,000 compounds, 0.4% hits | AID 2326, 2010; also: potency is read from the fitted curve at half-maximal effect; actives are rising curves; nearly all actives have a fitted effect of over 50% in size
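Read-out: OD600 growth recovery of NS1-expressing budding yeast. Cells grown overnight at 30C in -URA glucose medium, washed, resuspended and diluted 1:100 in 2% galactose assay medium, pH 6.0. Same strain lacking NS1 served as positive control.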
Pf growth 48h: Primary qHTS for delayed death inhibitors of the malarial parasite plastid, 48 hour incubation; P. falciparum luciferase growth in erythrocytes, 48 h; Potency, µM (series often up to 28.7 µM), for inactives: at the highest dose activity change, negative = inhibition, hits mostly inhibitors; 310,000 compounds, 5.9% hits; AID 504832, 2011; active = well fitted inhibition curve with a large enough effect; inconclusive = small, poorly fitted or top-dose-only effect, or another doubt; inactive = no such curve, though single readings can be large or run the other way; also: potency is read from the fitted curve at half-maximal effect; % is scaled to controls: 0 for no effect and ±100 for the full control effect
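Read-out is firefly luciferase luminescence from an integrated reporter in P. falciparum, so falling signal marks reduced parasite growth. Infected erythrocytes were at 2% hematocrit and 0.1% parasitemia (final) in Albumax-supplemented RPMI 1640.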
SARS PLP yeast: qHTS of Yeast-based Assay for SARS-CoV PLP; S. cerevisiae expressing SARS-CoV PLpro, growth rescue; Potency, µM (titrated, usually from 32.9 µM), without a hit: at the top dose activity, positive = growth rescue, hits mostly activators; 330,000 compounds, 0.19% hits; AID 485353, 2010; also: potency is read from the fitted curve at half-maximal effect; 0% is about no effect; nearly all actives have a fitted effect of over 55% in size
Pf growth 96h: Primary qHTS for delayed death inhibitors of the malarial parasite plastid, 96 hour incubation. 320,000 compounds, 6.9% hits. P. falciparum luciferase reporter growth, 96 h. Potency, µM (top dose mostly 28.7 µM), for the others: at the highest dose activity change, negative = inhibition, most hits filed as inhibitors; active = well fitted inhibition curve with a large enough effect; inconclusive = small, poorly fitted or top-dose-only effect, or another doubt; inactive = no such curve, though single readings can be large or run the other way; also: potency is read from the fitted curve at half-maximal effect; % is scaled to controls: 0 for no effect and ±100 for the full control effect
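P. falciparum expressing integrated firefly luciferase grown in erythrocytes (2% hematocrit, 0.05% parasitemia final) with compounds for 96 hours at 37 C, 5% CO2. Growth inhibition read as loss of luminescence after adding luciferase detection reagent.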
Cycloheximide cs: Cycloheximide Counterscreen for Small Molecule Inhibitors of Shiga Toxin. 300,000 compounds, 12% hits. cell reporter, cycloheximide protein synthesis inhibition counterscreen. AID 2314, 2010. max response, %; in the data active = max response mostly above about 13%, no sharp cut-off; inactive = mostly below about 14%; also: read at 38.3 µM for the half of the compounds with a filed dose; 0% is about no effect
* marks the source's active call; other numbers are inactive results; i = inactive; ? = inconclusive; nt = no result shown; [ ] = dose if it differs, or a comment. Unless noted, calls follow the shape of the full dose curve.

SMILES	Shiga inhibitor	NS1 function inh	Pf growth 48h	SARS PLP yeast	Pf growth 96h	Cycloheximide cs
COC(=O)[C@@H](NC(=O)NC1CCCCC1C)C(C)C (stereo not given in full)	-4.0	1.9%	3.1%	0.0%	?	-1.6
COc1ccccc1NC(=O)c1ccc(NC(=O)c2nc3nccc(C)n3n2)cc1	nt	nt	?	4.8%	?	nt
COc1cc(C2CC(=O)c3c(O)cc(O)cc3O2)ccc1O (stereo not given)	-9.6	5.6%	-4.8%	-1.7%	?	-1.1
O=C(Cc1cccs1)N1CCN(S(=O)(=O)c2cc(Cl)ccc2Cl)CC1	nt	nt	?	7.5%	4.6%	nt
COc1ccc(S(=O)(=O)n2nc(C)cc2C)cc1OC	0.7	10.8%	-4.5%	0.9%	?	-2.1
CC(=O)Nc1nc2cc3c(cc2s1)OCCO3	29.2*	-8.7%	274.7%	5.0%	i	44.2*
CC(C)C(NC(=O)c1ccc(Cl)cc1)C(=O)NC1=NCCS1 (stereo not given)	-0.8	-59.9%	nt	-21.8%	nt	-2.1
Cn1c(C(C#N)C(=O)c2ccco2)nc2ccccc21 (stereo not given)	70.8*	-56.8%	57.2%	2.0%	27.1%	34.0*
CCOc1ccc(C(C)=O)cc1COc1cccnc1[N+](=O)[O-]	-1.4	-69.5%	22.4%	-3.5%	1.2%	-3.0
CC(=O)Nc1ccc(-c2nnc(SCC(=O)Nc3ccc4c(c3)oc3ccccc34)n2C)cc1	44.4	-13.2%	-0.2%	-3.1%	?	16.0*
C/C(=N\NC(=O)c1cc(C(C)C)[nH]n1)c1ccncc1	48.9*	-17.4%	93.2%	0.2%	-0.6%	31.6
Cc1sc2nc(-c3ccccc3)[nH]c(=O)c2c1-c1ccccc1	-5.0	-3.0%	16.8%	13.9%	15.7%	-4.2
CC(C)CC1NC(=O)N(CC(=O)Nc2ccc3c(c2)OCCO3)C1=O (stereo not given)	nt	nt	15.0%	0.6%	11.0%	nt
Cc1cc(S(=O)(=O)N2CCCC(N(C)CCc3ccccn3)C2)c(C)cc1Cl (stereo not given)	-12.4	2.1%	?	2.8%	?	-2.5
CCn1c(O)c(C=NCc2ccccc2)sc1=S	32.9	-1.9%	0.0%	-1.4%	0.0%	14.9
CCCCCn1cnc2sc(-c3ccccc3)cc2c1=O	61.0*	-16.3%	187.8%	-5.2%	99.4%	47.3*
CN1CCN(C(=O)c2ccc(-n3cccn3)nc2)CC1	-1.8	nt	i	2.5%	68.6%	4.4
Cc1ccc(NC(=O)O/N=C/c2ccc(Br)cc2)cc1	36.6	5.7%	55.0%	-4.8%	30.5%	11.3*
C#CC1CN(Cc2ccccc2)CC(C#C)N1C (stereo not given)	-20.8	9.2%	25.1%	2.8%	32.7%	-2.6
O=C(NCc1ccccc1)C(c1ccccc1)N(Cc1cccs1)C(=O)c1cnccn1 (stereo not given)	18.9	0.4%	-22.3%	5.0%	0.262µM*	-1.1
CC(C)N1CN=C(Nc2nc3ccccc3o2)NC1	37.2*	nt	31.0%	0.0%	?	37.0*
CC(C)NC(=O)N(C)C[C@H]1Oc2ccc(NS(=O)(=O)c3cn(C)cn3)cc2C(=O)N([C@H](C)CO)C[C@@H]1C	nt	nt	nt	2.6%	nt	nt
COc1ccc(OC2C(=O)N(c3cc(C)ccc3C)C2c2ccc(OC)c(OC)c2)cc1 (stereo not given)	-13.5	4.8%	7.38µM*	6.2%	20.4%	-3.7
Cc1nonc1C(=O)N/N=C/c1ccc(O)cc1O	7.7	1.6%	6.7%	0.4%	22.9%	-4.0
Cc1cnc(CN(C)C(=O)c2cc(COc3c(F)cccc3F)on2)[nH]1	-2.7	1.9%	4.15µM*	0.0%	-27.3%	-2.0
SMILES	Shiga inhibitor	NS1 function inh	Pf growth 48h	SARS PLP yeast	Pf growth 96h	Cycloheximide cs
CC(C)OC(=O)CSc1nc(N2CCOCC2)c2c(c1C#N)CC(C)(C)OC2	-4.6	-4.1%	4.65µM*	-3.0%	?	-9.0
CC/C(=N/NC(=O)CNc1ccc(Cl)cc1C)c1ccccc1	-22.3	nt	5.1%	-4.4%	-48.0%	-9.1
S=c1[nH]nc(Cc2sc(-c3ccccc3)nc2-c2ccccc2)o1	16.6	-53.1%	nt	2.2%	0.8%	-2.0
CCN(CC)CCNC(=O)c1cc2cc3ccc(OC)cc3nc2o1	-6.5	1.8%	-0.6%[0.00184 µM]	-0.5%	1.0%	-3.6
Fc1ccc(-c2csc(-c3ccccn3)n2)cc1F	175.4*	nt	161.1%	-0.5%	84.8%	45.9*
CCOC(=O)[C@@H]1[C@H]2COc3ccccc3[C@H]2N2C(=O)N(c3cccc(Cl)c3)C(=O)[C@@]12C	-8.6	-43.3%	0.0%	-4.5%	?	-2.5
